Screening results as filed in PubChem.
Rows were chosen to be rich in hits. Some 11% of all compounds tested hit in one or more screens of this group.
HEK293 tox = kills HEK 293 cells; Potency, µM (doses to about 115 µM), for the others: at the highest dose activity change, negative = cytotoxicity, most hits filed as inhibitors; HEK 293 viability, ATP luminescence (CellTiter-Glo), 48-72 h; 94,000 tested, 6.6% active; further: nearly all actives have a fitted effect of over 60% in size
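qHTS cytotoxicity; HEK 293, 250 cells/well; compound pinned; 48 or 72 hr, 37 degree Celsius, 5% CO2, 95% humidity; CellTiter-Glo, 10 min RT; luminescence (ATP).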
hNpr1 antagonist = blocks ANP-stimulated signaling of human Npr1 receptor; Potency, µM (titrated, usually from 46.3 µM), for inactives: top-dose activity change, negative = inhibition, most hits filed as inhibitors; 76,000 tested, 1.6% active; HEK293 hNpr1 GloSensor cGMP, ANP-stimulated luminescence; calls by dose curve; further: nearly all actives have a fitted effect of over 60% in size
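HEK293 cells stably expressing human Npr1 and cGMP GloSensor pGS-40F, loaded 2 h with 2% GloSensor reagent, given compound 30 min at room temperature. Luminescence read before and 20 min after 0.1 nM hNppA.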
FLuc inh = inhibitors of firefly (Photinus pyralis) luciferase. AID 1347043. purified P. pyralis luciferase, luminescence, biochemical. P08659. 76,000 tested, 2.5% active. Potency, µM (doses to about 115 µM), most hits filed as inhibitors; further: nearly all actives have a fitted effect of over 65% in size
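Cell-free enzyme assay, 10nM P. pyralis luciferase, luciferin and ATP each at 10uM. Inhibition profiled over a 6-point titration, read as luminescence.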
3T3 cytotox = kills NIH 3T3 cells; Potency, µM (doses to about 96.7 µM), without a hit: at the top dose activity change, negative = cytotoxicity, hits mostly inhibitors; NIH 3T3 viability, CellTiter-Glo ATP luminescence, 48-72 h; 94,000 tested, 4.3% active; AID 1345082; further: nearly all actives have a fitted effect of over 55% in size
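NIH 3T3 cells at 400 cells/well received 23 nL of compound by pintool and were incubated 48 or 72 h at 37 °C. Viability was read as ATP-coupled CellTiter-Glo luminescence.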
Numbers without * were called inactive; i = inactive; u = inconclusive; x = not tested or not shown; ! = not active in a repeat; [ ] = another dose, or the depositor's remark. Unless noted, the call rests on the fitted dose curve; in most records, active means well fitted curve in the direction sought with a large enough effect; inconclusive means small, poorly fitted or top-dose-only effect, or another doubt; inactive means no such curve, though single readings can be large; an effect the other way counts as inactive or inconclusive. On the % scale 0 is the no-effect control and ±100 the full control effect; potency means the concentration at half of the fitted maximal effect.

SMILES | HEK293 tox | hNpr1 antagonist | FLuc inh | 3T3 cytotox
O=C(c1cccnc1)N1CC(n2cc(COCc3ccccc3)nn2)C1 | 4.1% | x | x | -27.7%
CCCN1CCCC2(CCN(S(=O)(=O)c3cccc(OC)c3)C2)C1=O (stereo unspecified) | 0.8% | 1.8% | i | -0.7%
CC(C)Cc1cc(CNC(=O)Nc2nnc(C(C)(C)C)s2)on1 | 44.7µM* | -21.5% | i | u
O=C(NCc1cccs1)C1CCCN(c2ccnc3ccnn23)C1 (stereo unspecified) | 89.1µM* | x | x | u
COc1ccc(C(=O)N2CCc3nc(-c4ccccc4)nc(-c4ccc(OC)cc4)c3C2)cc1 | u | 2.4% | i | -31.7%
Cc1ccc(CN2CC[C@H](c3nnc(-c4ccccc4)o3)C2)cc1 | u | 0.6%[70.6 µM] | u | u
CS(=O)(=O)NCCc1ccc(CC2CCN(C(=O)CC3CCCC3)CC2)cc1 | u | x | x | 39.8µM*
CCn1cc(S(=O)(=O)N2CCC(c3noc(-c4ccncc4)n3)C2)cn1 (stereo unspecified) | -10.2% | -7.5% | i | -24.7%
COc1cccc(-c2cccc(CCOc3cnc4c(ccn4CC(=O)O)c3)c2)c1 | u | 3.3%[70.6 µM] | i | u
CNC(=O)C1CCCN1Cc1cccc(-c2ccc(C)c(Cl)c2)c1 (stereo unspecified) | 25.1µM* | x | x | 35.5µM*
CC1(C)[C@H]2CC[C@@H](CNC(=O)c3ccc4ccccc4n3)[C@@H]1C2 | u | 0.4%[70.6 µM] | i | 89.1µM*
O=C(NCC1CC1)c1cc2n(n1)CC(c1ccc(Cl)cc1)OC2 (stereo unspecified) | u | -6.8% | i | 39.8µM*
CC(C)c1ccccc1OCC(=O)c1ccc2c(c1)N(CC(=O)N1CCCCC1)C(=O)CO2 | u | -3.3% | i | u
O=C(CN1C(=O)NC(c2ccc(Cl)cc2)C2=C1COC2=O)Nc1cccc(Br)c1 (stereo unspecified) | 20µM* | u | u | u
COc1ccccc1-c1cccc(CN2CCC(NC(=O)c3ccccc3Cl)CC2)c1 | 79.4µM* | x | x | u
COc1ccc(Nc2ccnc(N3CCN(C(=O)NC4CCCC4)CC3)n2)cc1 | 44.7µM* | x | x | u
COCCN1C(=O)c2ccccc2C(C(=O)Nc2ccc(F)cc2)C12CCCC2 (stereo unspecified) | 7.5% | 2.2% | i | -13.2%
O=C(c1ccccn1)N1CCN(c2ccc3nnc(-c4ccccc4)n3n2)CC1 | -28.0% | x | x | u
Cc1cccc(S(=O)(=O)N2CCCC(Cn3c(C)nc4cccnc43)C2)c1 (stereo unspecified) | u | -25.4% | i | u
O=C1CC2(CCN(C(=O)C3CCCN3C(=O)c3ccccc3F)CC2)Oc2ccccc2N1 (stereo unspecified) | -7.2% | x | x | -16.2%
COc1ccc(CN2CC[C@@H](CO)N(C)c3nc(C)ccc3C2)cc1 | u | -1.3%[70.6 µM] | i | -20.1%[174 µM]
Cc1ccc(F)cc1NC(=O)c1cc(-c2ccc[nH]2)n[nH]1 | u | -6.9% | 39.8µM* | -29.3%
COc1ccc(CN2C(=O)COC[C@@H]2[C@H](O)c2ccc(NC(=O)c3ccc(C(C)(C)C)cc3)cc2)cc1 | 28.2µM* | 2.8% | 14.1µM* | 22.4µM*
COCCNC(=O)[C@@H]1Cc2cn(Cc3cccnc3)c3cccc(c23)[C@H](CC(C)C)N1 | 44.7µM* | -3.3%[70.6 µM] | i | u
CCc1ccccc1S(=O)(=O)N1C[C@@H](F)C[C@H]1C(=O)N1CCc2ccccc2C1 | u | 0.7% | i | 31.6µM*
SMILES | HEK293 tox | hNpr1 antagonist | FLuc inh | 3T3 cytotox
COc1ccc2nc(C[C@@H]3C[C@@H](C(C)C)[C@H](CNCc4ccccn4)C=C3C)[nH]c2c1 | 79.4µM* | -24.6%[70.6 µM] | i | u
CCN1c2cc(C(=O)Nc3cc(F)cc(F)c3)ccc2C(=O)N2CCCCCC21 (stereo unspecified) | u | 0.0% | i | u
O=C(NC1CCN(c2nccc(Nc3ccccc3Cl)n2)CC1)C1CCCC1 | u | x | x | 28.2µM*
CC(C)Cc1ccc(CN2CCC3(Cc4ccccc4CNC3=O)C2)cc1 (stereo unspecified) | -37.7% | x | x | u
CCOC(=O)C1(Cc2ccccc2C)CCCN(C(=O)c2cc[n+]([O-])cc2)C1 (stereo unspecified) | -2.4% | 13.8% | i | i
CN(c1ccccc1)c1ccc2nnc(-c3cc(C(=O)N4CC(O)C4)ccn3)n2n1 | u | 3.6%[70.6 µM] | i | 100µM*
CCOc1cccc(CN2CCCC23Cc2ccccc2CNC3=O)c1 (stereo unspecified) | 79.4µM*! | x | x | u
O=C(C1CCCN1C(=O)Nc1ccccc1)N1CCC(N2Cc3ccccc3C2=O)CC1 (stereo unspecified) | -6.2% | x | x | -17.3%
CN1CCN(C(=O)c2cc(-c3ccc(Cl)cc3Cl)c3nncn3n2)CC1 | -16.6%[172 µM] | x | x | u
Cn1nccc1-c1cccc(CCOc2cnc3c(ccn3CC(=O)O)c2)c1 | -8.9%[172 µM] | -13.3%[70.6 µM] | i | 44.7µM*
O=C(Nc1ccc2c(c1)OCCO2)N1CCC2(CC1)CC(N1CCOCC1)CCO2 (stereo unspecified) | 1.8% | x | x | -12.6%
O=C(C1CCCN1C(=O)C1CC1)N1CCC(c2nc3ccncc3[nH]2)CC1 (stereo unspecified) | 4.0% | x | x | -11.2%
Cc1nn(-c2ccccc2)c2c1C(C(C)C)N(C1CN(C(=O)c3ccccc3)C1)C2=O (stereo unspecified) | 44.7µM* | x | x | u
O=C(Nc1ccccc1)N1CCN(c2nccc(Nc3ccccc3Cl)n2)CC1 | 50.1µM* | x | x | u
CC1=C[C@@H](CN2CCC(C(N)=O)CC2)[C@H](C(C)C)C[C@H]1Cc1nnc(C(C)(C)C)o1 | u | -3.6%[70.6 µM] | i | u
CCC(=O)N1CCN(c2nc3c(s2)CC(C(=O)Nc2ccc(F)cc2F)CC3)CC1 (stereo unspecified) | 10µM* | u | i | u
Cc1ccccc1CC(=O)NCc1nnc2cc(-c3nc(C4CC4)no3)ccn12 | -17.7% | 0.9% | i | -11.8%
N#Cc1cccc(-c2cn3c(n2)N(C(=O)COc2ccccc2)CCC3)c1 | u | -12.2% | i | u
O=C(C[C@@H]1CCNC[C@@H]1Cc1cc(-c2ccccc2)on1)N1CCC(Cc2ccccc2)CC1 | u | 6.8% | i | 28.2µM*
C=CCn1cc2c3c(cccc31)[C@H](CC(C)C)N[C@H](C(=O)O)C2 | -25.7%[172 µM] | 2.3%[70.6 µM] | i | u
CCN1c2cc(C(=O)Nc3cccc(C#N)c3)ccc2C(=O)N2CCCCCC21 (stereo unspecified) | 15.8µM* | -13.8% | i | u
O=C(NCCCc1ccccn1)c1ccc2nc(-c3ccc(F)cc3)cn2c1 | 44.7µM* | -13.5% | u | u
Cc1nnc2ccc(N3CCN(C(=O)Nc4ccccc4F)CC3)nn12 | -1.1% | x | x | u
CCC1CN(c2ccc(-c3nc(-c4ccc(OC)cc4)no3)cn2)CCN1C (stereo unspecified) | u | -3.7% | u | 79.4µM*
